Screening data: PubChem, Buhrlage Lab, Dana-Farber Cancer Institute and Novartis Institutes for BioMedical Research (Cambridge, Mass)
USP7 block – inhibitors of human USP7 deubiquitinase. Ubiquitin carboxyl-terminal hydrolase 7 (Homo sapiens), Q93009. 47,000 compounds, 0.3% hits. purified USP7, Ub-rhodamine cleavage fluorescence. inhibition, % at 20 µM
UCHL1 inh – inhibitors of human UCHL1 deubiquitinase; AID 1645859, 2021; 47,000 compounds, 0.2% hits; purified UCHL1, Ub-rhodamine cleavage fluorescence; Ubiquitin carboxyl-terminal hydrolase isozyme L1 (Homo sapiens), P09936; inhibition, % at 20 µM
USP8 block – inhibitors of human USP8 deubiquitinase | Ubiquitin carboxyl-terminal hydrolase 8 (Homo sapiens), P40818 | purified USP8, Ub-rhodamine cleavage fluorescence, 30 min | inhibition, % at 20 µM | 47,000 compounds, 4.2% hits | AID 1645853, 2021
USP17 block – inhibitors of human USP17 deubiquitinase; purified USP17, Ub-rhodamine cleavage fluorescence, 3 h; inhibition, % at 50 µM; 47,000 compounds, 6.5% hits
USP10 block – inhibitors of human USP10 deubiquitinase; purified USP10, Ub-rhodamine fluorescence, 60 min; 47,000 compounds, 1.1% hits; AID 1645856, 2021; Ubiquitin carboxyl-terminal hydrolase 10 (Homo sapiens), Q14694; inhibition, % at 20 µM
USP30 inh – inhibitors of human USP30 deubiquitinase | Ubiquitin carboxyl-terminal hydrolase 30 (Homo sapiens), Q70CQ3 | purified USP30, Ub-rhodamine cleavage fluorescence | inhibition, % at 25 µM | 47,000 compounds, 5.3% hits
Target sequence (Q70CQ3 whole entry, looked up): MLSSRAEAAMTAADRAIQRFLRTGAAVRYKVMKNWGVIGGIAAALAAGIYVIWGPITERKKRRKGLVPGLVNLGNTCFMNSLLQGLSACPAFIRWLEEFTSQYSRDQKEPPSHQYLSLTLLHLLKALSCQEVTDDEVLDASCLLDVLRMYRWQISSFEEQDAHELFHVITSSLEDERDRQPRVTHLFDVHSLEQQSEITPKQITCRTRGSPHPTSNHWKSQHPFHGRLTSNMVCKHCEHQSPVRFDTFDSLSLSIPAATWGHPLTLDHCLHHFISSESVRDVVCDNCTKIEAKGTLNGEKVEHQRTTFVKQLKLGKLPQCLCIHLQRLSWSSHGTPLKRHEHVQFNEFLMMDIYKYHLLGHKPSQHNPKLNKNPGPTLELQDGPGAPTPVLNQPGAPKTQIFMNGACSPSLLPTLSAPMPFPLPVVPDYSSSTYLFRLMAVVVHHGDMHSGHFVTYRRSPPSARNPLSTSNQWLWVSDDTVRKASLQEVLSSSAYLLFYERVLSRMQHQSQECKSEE
The depositor's hits bear a star; . = no result given. This is a sample that favours compounds with a hit; in the whole collection about 13% have one here. Cut-off read from the data, not from the text of the source: active = inhibition above about 30%; inactive = the rest.

SMILES	USP7 block	UCHL1 inh	USP8 block	USP17 block	USP10 block	USP30 inh
CC(C)c1cc(N2CCCCC2)n2nc(-c3cccnc3)nc2n1	-3.2	0.4	4.2	-4.7	1.2	.
COc1ccc(S(=O)(=O)N2CCOCC2)cc1NC(=O)COc1ccc(C)cc1	0.4	5.1	-9.4	-1.6	-0.7	-0.3
O=S(=O)(N1CCCC1)N1C[C@H]2CC(OCc3ccccc3)C[C@H]2C1 (some centres not stated)	-0.2	3.5	16.4	18.6	2.6	28.3
CC12CN3CC(C)(CN(C1)C3c1ccc([N+](=O)[O-])cc1)C2O (configuration not stated)	2.3	-1.0	-82.1	-27.9	1.5	0.2
O=S(=O)(NCc1ccc2[nH]c3c(c2c1)CCCC3)c1ccccc1	-24.0	-19.1	34.3*	-21.4	-7.7	-404.2
CNc1nccnc1C1CN(C(=O)c2c(C(C)C)noc2C)CCO1 (configuration not stated)	1.7	0.7	32.2*	5.6	-0.2	10.2
O=C(Cc1ccc(-n2c(=O)c3ccccc3n(CC(=O)Nc3ccc(Cl)cc3Cl)c2=O)cc1)NCc1ccco1	13.9	1.7	55.7*	21.0	45.8*	16.4
Cc1ccc(-c2csc(-n3ncc(C(=O)N4CCN(C(=O)Nc5cccc6ccccc56)C(C)C4)c3C(C)C)n2)cc1 (configuration not stated)	-31.7	19.5	80.5*	62.8*	-17.6	-52.5
O=C(c1ccc(F)cc1)N1C[C@@H]2CCN(c3cccnc3)C[C@@H]2C1	.	-6.2	-18.7	-29.7	-5.7	-69.2
CN(C)S(=O)(=O)c1ccc(C(=O)Nc2c(C#N)oc3ccccc23)cc1	6.7	3.8	0.3	50.8*	11.0	25.5
Cc1ncc(-c2ccccn2)c(C2CCC(CNC(=O)CCN3CCOCC3)CC2)n1 (configuration not stated)	0.1	-1.1	9.5	8.9	-3.4	11.4
COc1cccc(C2CC(c3ccc(F)cc3)=NC3(CCN(C)CC3)N2)c1O (configuration not stated)	-3.9	-3.3	40.9*	-5.7	-3.4	-51.8
O=C(Cn1cnc(S(=O)(=O)N2CCCCC2)c1)Nc1ccc2c(c1)OCO2	3.9	-1.4	59.2*	35.3*	-0.2	-23.2
CC1(c2ccccc2F)NC(=O)c2ccccc2N1 (configuration not stated)	3.0	3.0	26.3	16.7	1.4	-9.5
O=C(Nc1ccc2c(c1)OCO2)c1cc(CN2CCCC2)on1	-7.1	5.1	53.0*	34.6*	5.3	-24.5
CC(=O)N1CC2ON=C(c3ccccc3C)C2C1 (configuration not stated)	4.0	1.2	11.3	-0.4	0.2	17.7
CC(=O)O[C@@H](C/C=C(\C)C(=O)O)[C@@H](C)[C@H]1C[C@H](OC(C)=O)[C@@]2(C)C3=CC[C@H]4C(C)(C)[C@H](OC(C)=O)CC[C@]4(C)C3=CC[C@]12C	92.7*	57.5*	92.2*	100.2*	95.2*	101.1*
O=C(COc1ccc(F)cc1Br)N1CCSc2ccccc21	-5.1	2.2	7.2	12.4	4.3	13.6
Cc1c(C)c2ccc(OCC(=O)N3CCC(Cc4ccccc4)CC3)cc2oc1=O	8.1	4.8	20.4	17.9	11.3	47.7*
Cc1ccc(CNC(=O)C2CCCN(S(=O)(=O)N3CCOCC3)C2)cc1 (configuration not stated)	-0.1	-1.2	7.8	7.6	-1.5	-13.4
COc1ccc(CNCc2c(C(=O)O)n(Cc3ccc(F)cc3Cl)c3cc(C)ccc23)cc1	-4.1	-10.0	-59.2	57.2*	-3.1	62.6*
O=C(Nc1ccc2c(c1)OCCO2)c1cc(-c2ccc(Cl)cc2)nc2ccccc12	3.6	2.9	-100.7	-16.3	0.2	-27.2
Cc1ccc(-c2nonc2NC(=O)Cc2ccccc2)cc1	-4.5	3.0	5.1	7.0	6.5	20.7
Cc1ccc(NC(=O)c2nc3c(s2)CCCN3c2ncccn2)nc1	1.5	-0.1	-114.9	-73.9	0.8	-9.7
O=c1[nH]c(C2CCN(S(=O)(=O)c3ccc(S(=O)(=O)NC4CCCCC4)cc3)CC2)nc2c1nnn2Cc1ccc(F)cc1	7.9	6.8	36.1*	46.6*	36.0*	39.7*
SMILES	USP7 block	UCHL1 inh	USP8 block	USP17 block	USP10 block	USP30 inh
Cc1cccc(NC(=O)c2noc3c2CCc2sccc2-3)n1	-5.6	9.8	94.1*	64.8*	5.5	22.0
COc1ccc(CCNC(=O)c2ccc3c(c2)N(Cc2cc(C)ccc2C)C(=O)c2ccccc2S3(=O)=O)cc1OC	4.2	3.2	-5.7	-0.4	0.0	-6.6
COc1ccc(C(=O)OC(C)C(=O)NCC2CCCCC2)cc1S(=O)(=O)N1CCOCC1 (configuration not stated)	-4.5	-0.5	-30.5	-14.9	-0.7	-5.7
O=C(COc1ccc2c(c1)OCO2)Nc1ccc2c(c1)CCC2	-4.7	5.2	30.9*	15.9	7.4	5.8
COc1cccc(CC(NC(C)=O)C(=O)NC2CCN(C(=O)c3cnccn3)CC2)c1OC (configuration not stated)	2.1	-0.3	9.1	2.6	1.0	4.1
O=C(COc1ncnc2cc([N+](=O)[O-])ccc12)NCc1ccc2c(c1)OCO2	4.7	3.0	65.6*	29.5	20.2	0.6
Oc1ccc2ccccc2c1CN1CCN(c2ncccn2)CC1	3.5	1.7	-0.1	36.1*	0.2	.
CS(=O)(=O)N1Cc2ccccc2CC1C(=O)NCc1ccccc1Cl (configuration not stated)	-17.4	-1.2	-0.5	2.5	-0.1	11.1
COc1cc2cc(CN(Cc3cccnc3)C(=O)Nc3ccc(Cl)cc3)c(=O)[nH]c2cc1OC	-4.4	1.8	2.1	11.5	-2.6	39.6*
Cc1cccc(NC(=O)Cn2cc(S(=O)(=O)N3CCCC3)ccc2=O)c1	0.0	-0.9	-3.9	-1.4	-0.1	11.7
O=C(Nc1ccccc1Cl)c1ccc2nncn2c1	-7.1	-8.7	-28.0	-24.5	-2.2	-103.5
COc1cccc(C(=O)Nc2ccccc2C(=O)NCCc2ccccc2)c1	13.7	7.7	-1.7	29.2	9.8	49.3*
Cc1ccc(N2CC(c3nc4ccccc4n3CCCCOc3ccccc3)CC2=O)cc1 (configuration not stated)	12.9	7.5	5.3	16.9	11.5	52.3*
COc1ccc2c(c1)C(=O)N(CCc1ccc(S(=O)(=O)NC(=O)NC3CCCCC3)cc1)C(=O)C2(C)C	4.0	1.3	17.4	28.3	20.8	46.7*
Cn1nnc2cc(C(=O)Nc3cccc(Br)c3)ccc21	0.5	-3.0	0.0	22.7	0.0	-13.4
O=c1c(-c2nc(-c3ccncc3)no2)cccn1Cc1c(F)cccc1Cl	20.4	-3.0	51.4*	1.1	-7.3	-236.6
COc1cc(OC)cc(C(=O)Nc2cccc(CCc3nc4ccccc4[nH]3)c2)c1	5.1	5.7	0.0	9.3	-3.2	12.6
